Data reported in PubChem BioAssay (EPA / NIEHS).
Records with an inconclusive call do not appear. Active and inactive are the calls of the source. The calls were made as follows: active = hit-call score of the fitted dose curve at least 0.9, where 1 is the maximum; inconclusive = response in the unintended direction; inactive = score below 0.9.

Experiment: ACEA_ER_80hr: ACEA Biosciences xCELLigence Real-Time Cell Analysis on Estrogen Receptor Agonism for Proliferation (AID 2282667)
Settings: T47D proliferation, impedance (xCELLigence), 80 h
Procedure: ACEA_ER is a cell-based, single-readout assay that uses T47D, a human breast cell line, with measurements taken at 80 hours after chemical dosing in a 96-well plate, although TO2 (mc0.srcf) used a 384-well plate. Differences in plate size can be ignored given data normalization.ACEA_ER_80hr is one of two assay component(s) measured or calculated from the ACEA_ER assay. It is designed to make measurements of real-time cell-growth kinetics, a form of growth reporter, as detected with electrical impedance signals by Real-Time Cell Electrode Sensor (RT-CES) technology.Data from the assay component ACEA_ER_80hr was analyzed into 1 assay endpoint. This assay endpoint, ACEA_ER_80hr_Positive, was analyzed in the positive analysis fitting direction relative to DMSO as the negative control and baseline of activity. Using a type of growth reporter, measures of the cells for gain-of-signal activity can be used to understand the signaling at the pathway-level as they relate to the gene ESR1. Furthermore, this assay endpoint can be referred to as a primary readout, because this assay has produced multiple assay endpoints where this one serves a signaling function. To generalize the intended target to other relatable targets, this assay endpoint is annotated to the nuclear receptor intended target family, where the subfamily is steroidal.
The xCELLigence system Multi-E-Plate stations were used to measure the time-dependent response to chemicals. Each compound was tested in an eight-point, 1:4 serial dilution series starting at a maximum final concentration of 100 uM. A maximum starting concentration of 0.5% DMSO was present in the 100 uM chemical samples and was diluted along with the test article dilution series. The screen was performed in biological duplicate using two separate, 96-well, E-Plates 96 for each dilution series (n = 2). Positive controls (MG132 and E2) and a negative control (assay media) were tested in quadruplicate on each testing plate. […] Reference compounds were tested with 8 concentrations with 1:5 serial dilutions. All screening was carried out by ACEA Biosciences, Inc. (San Diego, CA). T-47D cells purchased from ATCC were maintained in RPMI1640 media supplemented with 10% characterized fetal bovine serum (FBS). […] Cells were then detached and seeded in E-Plates 96 in assay medium. After overnight monitoring of growth once every hour, compounds were added to […] cells and remained in the medium until the end of the experiment. Cellular responses were then recorded once every 5 min for the first 5 h, and once every hour for an additional 100 h.

SMILES | outcome | AC50
CCCCOC(=O)c1ccccc1 | inactive | –
S=P(N1CC1)(N1CC1)N1CC1 | inactive | –
CC(C)c1nnc2ccc(-c3ocnc3-c3cc(F)ccc3F)cn12 | inactive | –
OC(CCl)CCl | inactive | –
O=S(=O)(O)c1ccc(N=Nc2c(O)ccc3cc(S(=O)(=O)O)ccc23)cc1 | inactive | –
CC(C)CCCCCCOC(=O)C1CCCCC1C(=O)OCCCCCCC(C)C (stereo not given) | inactive | –
Cc1cccc(O)c1C | inactive | –
OC[C@H]1O[C@@H]2O[C@H]3[C@H](O)[C@@H](O)[C@@H](O[C@H]4[C@H](O)[C@@H](O)[C@@H](O[C@H]5[C@H](O)[C@@H](O)[C@@H](O[C@H]6[C@H](O)[C@@H](O)[C@@H](O[C@H]7[C@H](O)[C@@H](O)[C@@H](O[C@H]1[C@H](O)[C@H]2O)O[C@@H]7CO)O[C@@H]6CO)O[C@@H]5CO)O[C@@H]4CO)O[C@@H]3CO | inactive | –
C=CCc1cc(S(=O)(=O)c2ccc(O)c(CC=C)c2)ccc1O | inactive | –
O=C(N[C@H](CO)[C@H](O)c1ccc([N+](=O)[O-])cc1)C(Cl)Cl | inactive | –
Cc1ccc(S(=O)(=O)NC(=O)NN2CCCCCC2)cc1 | inactive | –
CCOC(N)=O | inactive | –
CCCCC(CC)C(=O)OCCOCCOCCOC(=O)C(CC)CCCC (stereo not given) | inactive | –
C=CN1CCCC1=O | inactive | –
Cc1nccn1-c1ccc(Sc2cccc(C3(C(N)=O)CCOCC3)c2)cc1 | – | 0.782 µM (active)
COS(C)(=O)=O | inactive | –
CCCCCCCCN(C)C | inactive | –
Cn1c(=O)c2[nH]cnc2n(C)c1=O | inactive | –
CCCCCOC(C)=O | inactive | –
FC(F)=C(F)C(F)(F)C(F)(F)C(F)(F)C(F)(F)C(F)(F)C(F)(F)F | inactive | –

SMILES | outcome | AC50
CC[C@H](C)C(=O)O[C@H]1C[C@H](O)C=C2C=C[C@H](C)[C@H](CC[C@@H](O)C[C@@H](O)CC(=O)O)[C@H]21 | inactive | –
C[Si](C)(C)C(F)(F)C(F)(F)C(F)(F)F | inactive | –
COc1cc(C(C)C)c2c(c1)S(=O)(=O)N(COc1cc(=O)n3cccc(OCCN4CCCCC4)c3n1)C2=O | inactive | –
CC(=O)c1ccccc1 | inactive | –
OCCNCCO | inactive | –
OCC(CO)(CO)CO | inactive | –
c1ccc2c(c1)-c1cccc3c1c-2cc1ccccc13 | inactive | –
C[C@]12C=CC(=O)C=C1CC[C@H]1[C@@H]3C[C@@H](O)[C@](O)(C(=O)CO)[C@@]3(C)C[C@H](O)[C@@]12F | – | 10.9 µM (active)
c1ccc2cc3ccccc3cc2c1 | inactive | –
OC(Cn1cncn1)(Cn1cncn1)c1ccc(F)cc1F | inactive | –
CCN(CC)C(=S)SSC(=S)N(CC)CC | inactive | –
CCc1ccc(O)c(C(C)(C)C)c1 | inactive | –
OCCOCCOCCO | inactive | –
COCc1nnc(-c2ccc[n+]([O-])c2)n1-c1c(Cl)c(Cl)cc2[nH]c(=O)c(=O)[nH]c12 | inactive | –
CCn1nc(C)c2c1C(=O)NCC(c1ccc(O)cc1)=N2 | inactive | –
CNC(C)=O | inactive | –
O=c1[nH]cnc2c1ncn2[C@H]1CC[C@@H](CO)O1 | inactive | –
OC[C@H]1O[C@@](CO)(O[C@H]2O[C@H](CO)[C@@H](O)[C@H](O)[C@H]2O)[C@@H](O)[C@@H]1O | inactive | –
c1ccc(C(O[C@@H]2CCCN(CCc3ccc4c(c3)OCO4)C2)c2ccccc2)cc1 | inactive | –
C[C@@H](Oc1ccc(CNC(=O)c2cccnc2Oc2ccc3c(c2)OCO3)c(F)c1)C(=O)O | inactive | –
